Inconclusive results are not listed. Activity calls are given as the source filed them. The calls were made as follows, unless noted: active = hit-call score of the fitted dose curve at least 0.9, where 1 is the maximum; inactive = score below 0.9.
Assays:
[1] = TAMU_PeakParms_SingleDonor1434_Chronotropy: Texas A&M University (TAMU) 1.5-hr Human Induced Pluripotent Stem Cell (iPSC)-derived Cardiomyocytes Calcium (Ca+2) Flux Assay for Cardiotoxicity: Chronotropy (changes in peak frequency) (AID 2284217); details: actives raise or lower the signal
Method in brief: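 iPSC-derived cardiomyocytes (single donor 1434) dosed at 0.2, 1, 10 and 100 uM in 0.5% DMSO for 1.5 h at 37C; Ca2+ dye fluorescence gave average beat frequency. Zero-beat points removed; bidirectional fit versus DMSO, POD as EC05.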

[2] = BSK_BT_PBMCCytotoxicity: PBMC Cytotoxicity Assessment in the BioMAP Diversity Plus: BT Assay (AID 2284225); details: primary human B cells with PBMC;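 also: PBMC viability measured by Alamar Blue dye reduction fluorescence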
Method in brief: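 Viability by Alamar Blue reduction (6 h, ex/em 546/580 nm) after 90 h culture of SEB/TSST-1-activated PBMC (20 ng/mL each) given compound 1 h before activation. DMSO served as baseline for curve fitting.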

[3] = read-out: Secreted IgG (sIgG), gene 3500; experiment: BSK_BT_sIgG: BioMAP Diversity Plus: BT Assay for Secreted IgG (sIgG) Biomarker Activity (AID 2284226); details: primary human B cells with PBMC
Method in brief: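 Cells (B cells with peripheral blood mononuclear cells) are dosed, cultured 24 h, then supernatant IgG is measured by ELISA. DMSO serves as negative control; curves are fitted for signal increase.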

[4] = BSK_BT_Bcell_Proliferation: Viability Assessment in the BioMAP Diversity Plus: BT Assay for B cell Proliferation (AID 2284227); details: primary human B cells with PBMC
Method in brief: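 Human B cells co-cultured with PBMC were dosed with test chemicals and relative cell number was quantified by SRB staining at 72 h. Cells were fixed in 10% TCA, stained with 0.1% SRB and read at 560 nm. Activity was fitted in the positive direction against DMSO.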

[5] = read-out: Interleukin 6 (IL6), IL6 (gene 3569); experiment: BSK_BT_xIL6: BioMAP Diversity Plus: BT Assay for Interleukin 6 (IL6) Biomarker Activity (AID 2284228); details: primary human B cells with PBMC
Method in brief: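 Human B cell/PBMC co-culture; secreted IL-6 quantified by Luminex xMAP 24 h after chemical dosing, fitted relative to DMSO. Parallel PBMC viability by Alamar Blue after 1 h pretreatment, 20 ng/mL SEB and TSST-1, 90 h incubation.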

[6] = read-out: Interleukin 17A (IL17A), IL17A (gene 3605); experiment: BSK_BT_xIL17A: BioMAP Diversity Plus: BT Assay for Interleukin 17A (IL17A) Biomarker Activity (AID 2284229); details: primary human B cells with PBMC
Method in brief: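 Co-culture of human B cells and PBMC, dosed for 24 h in 96-well format. Secreted IL-17A measured with Luminex xMAP; gain-direction fitting against DMSO as baseline.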

[7] = read-out: Tumor necrosis factor (Homo sapiens) (UniProt P01375); experiment: BSK_BT_xTNFa: BioMAP Diversity Plus: BT Assay for Tumor necrosis factor alpha (TNF-alpha) Biomarker Activity (AID 2284230); details: primary human B cells with PBMC
Method in brief: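 B cells with PBMC in co-culture, dosed and sampled at 24 h; secreted TNF-alpha measured by Luminex xMAP bead assay. Activity fitted in the gain direction against DMSO as negative control and baseline.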

[8] = read-out: Vascular cell adhesion molecule 1 (VCAM1), VCAM1 (gene 7412); experiment: BSK_MyoF_VCAM1: BioMAP Diversity Plus: MyoF Assay for Vascular cell adhesion molecule 1 (VCAM1) Biomarker Activity (AID 2284231); details: primary human lung fibroblasts
Method in brief: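 Primary human lung fibroblasts (BioMAP MyoF system) dosed with chemical, VCAM-1 measured by ELISA 24 hours later. Fitted in the positive direction against DMSO; parallel SRB staining assessed cytotoxicity.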

[9] = TAMU_HCS_1.5hr_SingleDonor1434_Cytotoxicity: Cytotoxicity Assessment using High-content Screening (HCS) Fluorescent Imaging for the Texas A&M University (TAMU) 1.5-hr Human Induced Pluripotent Stem Cell (iPSC)-derived Cardiotoxicity Assay (AID 2284234; active = hit-call score of the fitted dose curve at least 0.9, where 1 is the maximum)
Method in brief: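 Nuclear counts from Hoechst 33342 imaging define cytotoxicity here, with EC10 (10% cell-count loss relative to DMSO) as point of departure. iPSC cardiomyocytes received 0.2-100 uM test chemical in 0.5% DMSO for 1.5 h at 37 C.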

[10] = CCTE_Mundy_HCI_Cortical_NOG_NeuriteLength: CCTE's Neurite Outgrowth Assay in rat cortical cells for Neurite Length, Mundy Lab (AID 2284213);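 as to AC50: neurites imaged about 48 to 50 h after chemical exposure began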
Method in brief: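 First, rat primary cortical cells were plated and, 2 h later, given test chemical as a 1/10 dilution. Finally, βIII-tubulin immunostaining enabled automated imaging of neurite length.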

[11] = CCTE_Mundy_HCI_Cortical_Synap_Neur_Matur_NeuriteLength: CCTE's Synaptogenesis and Neurite Maturation Assay in rat cortical cells for Neurite Length, Mundy Lab (AID 2284214)
Method in brief: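 Cultures of rat primary cortical cells received chemical at DIV 7 and were fixed at DIV 12, after glial arrest with AraC at DIV 5. Neurite length was measured by automated imaging of MAP2 immunofluorescence.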

[12] = CCTE_Mundy_HCI_Cortical_Synap_Neur_Matur_SynapseCount: CCTE's Synaptogenesis and Neurite Maturation Assay in rat cortical cells for Synapse Count, Mundy Lab (AID 2284218)
Method in brief: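 Cells were plated, allowed 2 hr to attach, treated with AraC at DIV 5, then exposed to chemicals from DIV 7 until DIV 12. After fixation and MAP2/synaptophysin immunolabelling, synapses per neuron were quantified by automated imaging against DMSO.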

[13] = CCTE_Mundy_HCI_Cortical_Synap_Neur_Matur_NeuriteCount: CCTE's Synaptogenesis and Neurite Maturation Assay in rat cortical cells for Neurite Count, Mundy Lab (AID 2284222)
Method in brief: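 Rat primary cortical cells; AraC added at DIV 5, chemicals dosed with media change at DIV 7 through DIV 12. MAP2/synaptophysin/Hoechst immunostaining, high-content imaging of neurite number; fitted relative to DMSO.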

[14] = CCTE_Mundy_HCI_Cortical_Synap_Neur_Matur_CellBodySpotCount: CCTE's Synaptogenesis and Neurite Maturation Assay in rat cortical cells for Cell Body Spot Count, Mundy Lab (AID 2284223)
Method in brief: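 Primary rat cortical cultures, AraC added at DIV 5; dosed DIV 7 through DIV 12 […]. Fixed, stained for MAP2 and synaptophysin with Hoechst; cell body-associated synaptophysin puncta per neuron counted by high-content imaging, loss vs DMSO.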

[15] = CCTE_Mundy_HCI_hN2_NOG_NeuriteCount: CCTE's Neurite Outgrowth Assay in human hN2 cells for Neurite Count, Mundy Lab (AID 2284219; active = hit-call score of the fitted dose curve at least 0.9, where 1 is the maximum)
Method in brief: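 In this morphology assay, hNP1-derived neurons received test chemical 2 h post-plating and were fixed two days later in warm paraformaldehyde/sucrose containing Hoechst 33342. Neurites, labelled by rabbit anti-βIII-tubulin (1:800) and Alexa Fluor-488 (1:500), were counted automatically.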

[16] = CCTE_Mundy_HCI_hN2_NOG_NeuriteLength: CCTE's Neurite Outgrowth Assay in human hN2 cells for Neurite Length, Mundy Lab (AID 2284220; active = hit-call score of the fitted dose curve at least 0.9, where 1 is the maximum)
Method in brief: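 Using βIII-tubulin immunofluorescence and Hoechst nuclear counterstain, this component quantifies neurite length in hNP1-derived neurons.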

[17] = CCTE_Mundy_HCI_hN2_NOG_NeuronCount: CCTE's Neurite Outgrowth Assay in human hN2 cells for Neuron Count, Mundy Lab (AID 2284221; active = hit-call score of the fitted dose curve at least 0.9, where 1 is the maximum)
Method in brief: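 Read-out is the number of betaIII-tubulin-positive neurons imaged by automated high-content analysis, with DMSO as negative control.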

[18] = CCTE_Mundy_HCI_hNP1_Pro_ResponderAvgInten: CCTE's Proliferation Assay in human neuroprogenitor cells, Mundy Lab (AID 2284224; active = hit-call score of the fitted dose curve at least 0.9, where 1 is the maximum;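 also: human neural progenitor cells hNP1 derived from WA09 embryonic stem cells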)
Method in brief: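 Human neuroprogenitors (hNP1, WA09 lineage) receive test chemical after 40 to 44 hours of attachment. A four-hour BrdU pulse begins twenty hours later, followed by fixation and high content imaging; signal is referenced to DMSO controls.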

[19] = UKN2_HCS_IMR90_cell_viability: Viability Assessment in the University of Konstanz (UKN) Leist Lab Neural Crest Cell Migration Assay in human induced IMR90 Pluripotent Stem Cells (UKN2) (AID 2284233);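 also: viability of neural crest cells differentiated from IMR90 iPSC measured by calcein-AM fluorescence imaging; cells exposed to compound for 24 h after a 24 h migration phase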
Method in brief: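 cMINC format, iPSC-derived neural crest (IMR90); 24 h migration (EGF/FGF, N2-S), then 24 h toxicant. Calcein-AM/H-33342 stain 30 min; fluorescence intensity by HCS; DMSO-normalised, bidirectional fitting.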

Measured: AC50

Tumor necrosis factor (Homo sapiens), sequence (P01375 whole entry, looked up): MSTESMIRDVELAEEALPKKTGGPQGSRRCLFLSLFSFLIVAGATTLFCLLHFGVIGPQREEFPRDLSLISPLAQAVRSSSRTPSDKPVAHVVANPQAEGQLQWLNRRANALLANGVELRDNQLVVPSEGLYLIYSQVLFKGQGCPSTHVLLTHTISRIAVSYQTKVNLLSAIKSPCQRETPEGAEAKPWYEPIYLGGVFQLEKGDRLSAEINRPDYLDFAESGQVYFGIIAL

COCCO
inactive: [1] | [2] | [3] | [4] | [5] | [6] | [7] | [8] | [9]

CCC(C)OC(=O)N1CCCCC1CCO (centres undefined)
inactive: [2] | [3] | [4] | [5] | [6] | [7] | [8]

S=C(S)NCCNC(=S)S.[Mn+2].[S-]C([S-])=NCCN=C([S-])[S-].[Zn+2]
inactive: [10] | [11] | [12] | [13] | [14]

O=C(O)c1ccccc1
inactive: [10] | [11] | [1] | [12] | [15] | [16] | [17] | [13] | [14]

Cc1nn(C)c(Oc2ccccc2)c1C=NOCc1ccc(C(=O)OC(C)(C)C)cc1
active: [10] 15.5 nM | [11] 2.65 nM | [12] 2.3 nM | [13] 4.54 nM | [14] 4.03 nM | [18] 7650 nM | [19] 14000 nM

CCCN(CCC)C(=O)SCC
inactive: [10] | [11] | [12] | [13] | [14] | [18] | [19]

CSC(=O)c1cccc2nnsc12
inactive: [10] | [11] | [12] | [13] | [14]
